Bioassay records as filed in PubChem.
Rows were chosen to be rich in hits. Some 2.2% of all compounds tested hit in one or more screens of this group.
GalR3 antag: GalR3 antagonists in HEK293 cells, primary screen, cell-based, fluorescence readout; Galanin receptor type 3 (Homo sapiens), O60755; HEK293 GalR3-CNG cAMP membrane potential fluorescence; galR3 body fused to GalR1 C-terminus; inhibition, % at 3 µM; 360,000 tested, 0.44% active;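 active means inhibition above the screen-wide average plus 3 SD, cut at about 13% in these data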;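 further: forskolin and galanin both at EC90 stimulate the cells; cAMP rise reported by CNG channel membrane potential dye signal; 0% = forskolin plus galanin with DMSO and 100% = forskolin alone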
Target sequence (O60755 1-299 limits assumed): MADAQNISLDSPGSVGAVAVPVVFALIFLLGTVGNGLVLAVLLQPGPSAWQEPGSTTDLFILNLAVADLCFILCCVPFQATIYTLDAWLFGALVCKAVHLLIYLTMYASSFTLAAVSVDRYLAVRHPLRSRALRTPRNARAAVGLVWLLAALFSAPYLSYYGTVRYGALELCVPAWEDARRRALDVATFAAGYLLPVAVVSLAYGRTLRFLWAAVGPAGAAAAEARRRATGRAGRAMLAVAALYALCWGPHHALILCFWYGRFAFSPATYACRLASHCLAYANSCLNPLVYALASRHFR
SMARCA2 act: SMARCA2 (BRM) function activators, primary screen, cell-based, luminescence, high throughput | MG213 cells, MMTV-luciferase reporter, dexamethasone, overnight | activation, % at 9.1 µM | 370,000 tested, 1% active | AID 652017, 2013; in the data active means activation above about 7.8%;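 further: 0% = vehicle wells and 100% = reference activator wells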
GAA850 FXN act: FXN promoter activators, primary screen, cell-based, luciferase luminescence, HEK293 lucGAA850 | HEK293 lucGAA850 FXN promoter luciferase reporter, 24 h; percent of 10 µM SAHA response | activation, % at 6 µM | 360,000 tested, 0.56% active | AID 540364, 2011;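 active means activation above the average of all compounds screened plus 3 SD, cutoff fixed separately per campaign, cut at about 7.5% in these data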;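 further: 0% = DMSO wells and 100% = 10 µM SAHA wells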
HIF activator: HIF pathway transcriptional activators, primary screen, cell-based, U2OS HRE-luciferase, luminescence; U2OS HRE-luciferase reporter; normalized: DMSO 0%, desferrioxamine 100%; activation, % at 7.5 µM (by protocol); 300,000 tested, 0.32% active; AID 1910, 2009;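 active means mean activation of at least 10% of the iron chelator positive control signal, with at least half of replicates also reaching 10%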
Hsp70 act: Hsp70 transcriptional activators, primary screen, cell-based, HeLa, Hsp70 promoter luciferase, luminescence, 10 µM. HeLa Hsp70 promoter luciferase reporter; scaled: vehicle 0, proteasome-inhibitor control 100%. 200,000 tested, 0.04% active. activation, % at 10 µM;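 active means activation above the mean across all tested compounds plus 3 SD, cutoff set per campaign, cut at about 5.5% in these data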;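 further: 100% = MG132 at 30 µM as the positive control and 0% = DMSO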
SMARCA2 conf: SMARCA2 (BRM) function activators, confirmation, cell-based, luminescence, triplicate | shares compounds with SMARCA2 act | MG213 cells, MMTV-luciferase with dexamethasone, overnight; MG213 cells expressing E1A, Rb sequestered; DMSO wells 0%, reference activator 100% | activation, % at 9.1 µM | 3,500 tested, 30% active | AID 652260, 2013;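 active means activation above its plate's cutoff, the mean activation of tested wells plus 3 SD, cut at about 7.9% in these data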
VP16 Luc act: GAL4-VP16 luciferase reporter activation, counter-screen for SMARCA2 (BRM) activator project, cell-based, pG5luc, luminescence, high throughput | activation, % at 9.1 µM | HEK293 GAL4-VP16 pG5luc reporter; scaled: DMSO wells 0%, SAHA wells 100% | shares compounds with SMARCA2 act | 3,500 tested, 41% active;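 active means activation above the solvent-only control well mean plus 3 SD, averaged across control plates, cut at about 5.2% in these data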
* = called active by the depositor; nt = no result given.

SMILES	GalR3 antag	SMARCA2 act	GAA850 FXN act	HIF activator	Hsp70 act	SMARCA2 conf	VP16 Luc act
COc1ccc(C(=O)NC(=S)Nc2ccc(S(=O)(=O)Nc3cc(OC)ncn3)cc2)cc1	-10.2	-2.1	1.0	-0.2	nt	nt	nt
C/C(CC(=O)Nc1ccc(Cl)cc1C(F)(F)F)=N\NC(=O)c1cccs1	-5.9	10.0*	5.2	2.1	nt	3.5	2.5
Cc1ccn(-c2ccc(NC(=O)c3cccs3)cc2)n1	-7.5	8.0*	2.4	2.9	nt	9.0*	7.9*
CC1CCCN(S(=O)(=O)c2ccc3[nH]c(=O)cc(C(=O)NCCCN4CCCCCC4)c3c2)C1 (stereo not given)	-7.6	-3.9	0.1	nt	nt	nt	nt
Oc1c(Cl)cc(Cl)c2cccnc12	-3.1	2.4	-0.9	-0.2	0.0	nt	nt
CCOC(=O)c1c(S(=O)(=O)Nc2ccc(C)c(F)c2)c(C)n(C)c1C	-0.8	-0.4	-0.5	1.0	nt	nt	nt
CCCS(=O)(=O)NC(=O)C1(C)CCN(C(=O)c2nc(C)oc2C)C1 (stereo not given)	-5.9	8.0*	0.3	nt	nt	0.1	1.0
O=C(Oc1ccccc1Cl)c1ccc(-n2cncn2)nc1	-6.4	8.2*	0.3	-2.7	0.5	-4.1	0.4
COC(=O)[C@@H](Cc1ccccc1)N[C@H](/C=C/c1ccccc1)[C@@H](O)Cc1ccccc1	-6.3	0.8	nt	nt	nt	nt	nt
CC1CCCCN1S(=O)(=O)c1ccc(S(=O)(=O)N2CCCC2)cc1 (stereo not given)	-4.6	8.9*	1.4	0.0	nt	-1.7	-0.1
Cc1ccc(S(=O)(=O)N2CCCCC2)cc1NC(=O)CSc1ncnc2ccccc12	-8.5	-6.7	-1.8	-26.5	0.1	nt	nt
COc1cccc(-c2cc(C(=O)N3CCCCC3C)no2)c1 (stereo not given)	-7.4	11.6*	5.6	3.0	-0.1	6.3	11.9*
Cc1ccccc1NC(=O)[C@H]1CC(=O)O[C@@H]1c1ccccc1	nt	-1.8	nt	nt	nt	nt	nt
CC(C)NC(=O)N[C@H]1C[C@@H]2O[C@@H](CO)CC[C@@H]2O[C@@H]1CCc1ccc(-c2ccccc2F)cc1	nt	-3.1	nt	nt	nt	nt	nt
Cc1ccc(-c2nnc(SCC(=O)c3ccc(O)c(O)c3)n2-c2ccc(Cl)cc2)cc1	nt	-3.7	nt	nt	nt	nt	nt
O=c1c(-c2ccco2)nc2ccccc2n1C(c1ccccc1)c1nc2ccccc2[nH]1 (stereo not given)	-5.5	10.6*	nt	nt	nt	8.9*	5.6*
CCOC(=O)c1csc(-c2ccc3c(c2)CCO3)n1	-3.3	15.6*	1.9	2.7	nt	3.4	6.7*
COc1cccc(-c2cc(C(=O)N3CCCCCC3)no2)c1	nt	1.4	2.3	-0.8	0.4	nt	nt
O=[N+]([O-])c1cc2c(ccc3occc32)o1	-8.6	1.7	nt	nt	nt	nt	nt
CC(C)c1[nH]nc2c1C(c1cccc(C(F)(F)F)c1)NC2=O (stereo not given)	-3.6	-3.1	nt	nt	nt	nt	nt
Cc1ccc(S(=O)(=O)Nc2cc(-c3ccccc3)nn2C)cc1	-3.6	-2.4	-0.5	-0.1	nt	nt	nt
O=C(NC1CCCCC1)c1n[nH]c2c1CC(c1ccccc1)CC2 (stereo not given)	-2.0	8.0*	3.5	nt	nt	2.7	11.5*
O=c1c(C=NCc2cccnc2)c(C(F)(F)F)[nH]n1-c1nc2ccccc2s1	-0.3	11.6*	-1.1	-1.1	-0.4	11.0*	7.5*
Cc1ccc2cc3c(N)c(C(=O)N4CCOCC4)sc3nc2c1	-2.4	9.5*	-2.7	-22.4	1.2	14.2*	13.9*
COc1ccc2c(c(-c3ccccc3)cn2C)c1-c1ccccc1	nt	-2.6	nt	nt	nt	nt	nt
SMILES	GalR3 antag	SMARCA2 act	GAA850 FXN act	HIF activator	Hsp70 act	SMARCA2 conf	VP16 Luc act
C[C@@H]1[C@@H](O)C[C@@]2(CC(=O)c3ccccc3O2)O[C@H]1c1ccccc1	nt	0.1	nt	nt	nt	nt	nt
O=C1NC(=O)C2(CCCc3ccc(N(CCO)CCO)cc32)N1 (stereo not given)	-2.2	-0.1	nt	nt	nt	nt	nt
CCOc1ccc(N=c2scc(-c3ccccc3)n2CCO)cc1	-11.8	-2.5	0.8	3.7	0.1	nt	nt
COC(=O)c1cc(Br)c(N)cc1OC	-6.1	0.3	2.5	-0.8	-0.3	nt	nt
COc1cccc(NC(=O)CN2C(=O)c3cccnc3Oc3ccc(Cl)cc32)c1	-1.8	8.3*	-0.9	0.6	nt	0.8	0.1
N#Cc1ccc(Cn2ccnc2C(=O)Nc2ccccc2)cc1	-4.8	-1.3	3.2	0.2	0.0	nt	nt
Nc1nnc(-c2ccc(Cl)cc2Cl)s1	-5.9	12.4*	3.0	2.1	0.0	6.3	8.2*
O=C(Nc1ccc(-c2cn3ccccc3n2)cc1)c1cccs1	-2.9	8.1*	-0.8	1.3	0.0	28.2*	13.6*
CCOc1ccccc1N1CCN(Cc2cccc(OC)c2O)CC1	-5.2	-0.7	0.6	-0.3	0.1	nt	nt
COc1cc(N=C2C(=O)N3c4c(cccc42)C(C)=CC3(C)C)cc(OC)c1	-0.6	1.9	-0.1	-0.5	-0.3	nt	nt
COC(=O)c1sccc1NC(=O)c1ccc2c(c1)OCO2	-7.0	-2.5	-0.2	-0.2	-0.1	nt	nt
Clc1cccc(N2CCN(CCNc3nc4ccccc4n4cnnc34)CC2)c1	nt	nt	-0.2	-0.6	-0.3	nt	nt
COC(=O)N/N=C/c1cc(N=Nc2ccccc2)ccc1O	0.6	-1.6	1.9	-0.6	nt	nt	nt
O=C(c1ccco1)N1CCN(c2ccc(F)cc2)CC1	-4.5	18.4*	-1.8	1.4	-0.5	2.4	5.8*
CCCN1CCS(=O)(=O)N(Cc2cn(Cc3ccc(F)cc3)nn2)C(C(=O)OC)C1 (stereo not given)	nt	0.0	nt	nt	nt	nt	nt
Cc1ccc2c(Cl)cc(Cl)c(O)c2n1	-4.8	10.3*	5.4	nt	nt	-15.7	11.2*
O=C(CNCc1cccc2ccccc12)Nc1ccccc1[N+](=O)[O-]	-0.6	9.7*	0.4	-0.1	-0.1	-1.7	0.4
N#CCCN(CCCN1CCOCC1)CN1C(=O)c2ccccc2C1=O	1.5	8.1*	-1.1	nt	nt	-1.6	0.7
CS(=O)(=O)Nc1ccc(C2=NN(S(C)(=O)=O)C(c3ccc4c(c3)OCO4)C2)cc1 (stereo not given)	0.1	10.1*	5.8	6.3	-0.1	15.6*	6.6*
Nc1nc2c(ncn2[C@@H]2O[C@H](C(=O)N[C@@H](Cc3ccccc3)C(=O)NCC3CCCCC3)[C@@H](O)[C@H]2O)c(=O)[nH]1	-2.0	5.4	nt	nt	nt	nt	nt
O=C(NCCc1c[nH]c2ccccc12)c1ccc2c(c1)OCO2	-3.4	9.7*	1.8	4.6	nt	13.0*	8.1*
